Screening data as filed in PubChem BioAssay.
This is a sample that favours compounds with a hit; in the whole collection about 1.6% have one here.
KCNQ2 inh = rat KCNQ2 potassium channel inhibitors, primary screen, cell-based, CHO-K1, FluxOR thallium flux, B-score; Potassium voltage-gated channel subfamily KQT member 2 (Rattus norvegicus), O88943; 20 min; hits give low values; B-score at 10 µM; 1.1% of 310,000 active; AID 2156, 2009;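 active = fluorescence ratio B-score at most minus 3 library SDs, with starting brightness B-score within 2 library SDs, cut at about -5.5 in these data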
KCNQ2 pot = potentiators of rat KCNQ2 potassium channel; Potassium voltage-gated channel subfamily KQT member 2 (Rattus norvegicus), O88943; B-score at 10 µM; CHO-K1 KCNQ2, FluxOR thallium flux fluorescence; hits give high values; AID 2239, 2010; 0.54% of 310,000 active;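 active = fluorescence ratio B-score at least 3 SD of library B-scores, with initial fluorescence B-score within 3 of them, cut at about 5.3 in these data; same plate scores as AID 2156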;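 also: B-score of peak minus minimum over baseline fluorescence ratio after K+ and Tl+ stimulus; positive B-score means potentiation of KCNQ2 with more thallium influx and brighter signal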
Kir21 conf inh = mouse Kir2.1 channel blockers, retest, confirmation, cell-based, FluxOR thallium flux, duplicate. shares compounds with KCNQ2 pot. Kir2.1-expressing cells, FluxOR thallium flux fluorescence; hits give low values. Tl flux remaining, % of negative control (hits give low values), % at 10 µM. 41% of 2,300 active. AID 2032, 2009;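 active = Primary-screen hit whose thallium flux fell at least 3 control SD below untreated wells in both duplicates, with normal baseline fluorescence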
HEK293 Tl flux = alters thallium flux in parental HEK293 cells, Kir2.1 counter-screen | 19% of 2,300 active | FluxOR signal as % of negative control (100 = no effect), % at 10 µM | shares compounds with KCNQ2 pot | FluxOR thallium flux fluorescence; 0% = unstimulated blank wells | AID 2105;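 active = dye signal at least 3 control SD above or below untreated wells in both duplicates, raw fluorescence within 3, either direction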;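 also: percent is based on the flux ratio of peak minus minimum fluorescence over baseline F0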
CHO-K1 Tl ctr = nonspecific thallium flux increase in parental CHO-K1, confirmation, counter-screen for KCNQ2 potentiator project, cell-based, FluxOR thallium flux, duplicate | shares compounds with KCNQ2 pot | parental CHO-K1 cells, FluxOR thallium flux fluorescence; zero = vehicle mean+3SD, 100% = vehicle-minus-blank window | activity increase over 3SD of controls, % at 10 µM | 43% of 1,200 active | AID 2282, 2010;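 active = signal rise of at least 3 SD above the untreated control mean, in both duplicate wells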;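 also: counter screen of KCNQ2 potentiator hits so any rise reflects channel-independent effects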
KCNQ1 pot spec = human KCNQ1 channel potentiation off-target, confirmation, selectivity assay for KCNQ2 potentiator project, cell-based, CHO, FluxOR thallium flux; shares compounds with KCNQ2 pot; CHO KCNQ1 stable, FluxOR thallium flux fluorescence; beyond 3SD, as % of vehicle-control signal; activation over 3SD threshold, % at 10 µM; 28% of 1,200 active; AID 2283, 2010;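 active = fluorescence ratio rise of at least 3 SD of vehicle wells above their mean, in both replicate wells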
KCNQ2 pot confirm = rat KCNQ2 channel potentiators, confirmation, cell-based, CHO, FluxOR thallium flux, duplicate; potentiation, less the hit threshold, % at 10 µM; 68% of 1,200 active; shares compounds with KCNQ2 pot; CHO-KCNQ2 cells, FluxOR thallium flux fluorescence; AID 2287, 2010;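 active = fluorescence ratio rising 3 SD or more over the vehicle control mean in both replicates, plus primary screen hit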;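 also: peak minus minimum thallium fluorescence divided by baseline after K/Tl stimulus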
Kir2-1 sel = mouse Kir2.1 channel activation off-target, confirmation, selectivity assay for KCNQ2 potentiator project, cell-based, HEK293, FluxOR thallium flux | AID 2345, 2010 | 2% of 1,200 active | shares compounds with KCNQ2 pot | HEK293 Kir2.1, FluxOR thallium flux fluorescence | activity over 3SD threshold, % at 10 µM;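 active = fluorescence ratio rise of at least 3 SD above the vehicle-control mean, seen in both replicates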
KCNQ2 W236L MoA = potentiators of retigabine-insensitive KCNQ2 W236L, mechanism study for KCNQ2 potentiator project, cell-based, rat KCNQ2 W236L, CHO, automated patch clamp | shares compounds with KCNQ2 pot | 10% of 940 active | current increase over 3SD of negative controls (%), hits give high values, % at 25 µM | automated patch clamp current;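 active = current increase at least 3 SD of the untreated controls above them in both duplicate recordings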
Each line names hits and unclear results; the compound was inactive in the other large screens (follow-up assays come after a bar, where shown).

CCCCC(CC)CNS(=O)(=O)c1ccc2c(c1)CCN2C(=O)CCC(=O)O (configuration not stated)	none (no result: KCNQ2 pot) | Kir21 conf inh inactive | HEK293 Tl flux inactive
CCOC(=O)C1=C(COC(=O)Cc2ccc(Br)cc2)NC(=O)NC1C (configuration not stated)	none
Cc1ccc(NC2=C(NC(=O)c3ccccc3)C(=O)c3ccccc3C2=O)cc1Cl	none (no result: KCNQ2 pot)
Cc1c(NC(=O)COC(=O)c2ccc(Br)o2)c(=O)n(-c2ccccc2)n1C	none (no result: KCNQ2 pot) | Kir21 conf inh inactive | HEK293 Tl flux inactive
Cc1ccc(S(=O)(=O)N(C)CC(=O)Nc2nc3ccccc3s2)cc1	none (no result: KCNQ2 pot)
CN(C)CC#CCOC(c1ccccc1)c1ccccc1	none (no result: KCNQ2 pot) | Kir21 conf inh 50.0% | HEK293 Tl flux inactive
CC1(C)CC2CC(C)(CN2C(=O)c2ccc([N+](=O)[O-])cc2[N+](=O)[O-])C1 (configuration not stated)	none
Cc1cc(=O)oc2cc(OCC(=O)Nc3ccc(S(=O)(=O)N(C)C)cc3)ccc12	none
COc1cccc(CN(C(=O)c2ccccc2Cl)C2CCS(=O)(=O)C2)c1 (configuration not stated)	none
Cc1ccc(/C(=N/Nc2nc3ccccc3s2)C2=C(O)c3ccccc3C2=O)cc1	none | Kir21 conf inh inactive | HEK293 Tl flux inactive
Cc1sc(NC(=O)c2ccco2)c(C(c2cccnc2)N2CCN(CCO)CC2)c1C (configuration not stated)	none
C/C(=N\Nc1ccc(F)cc1)c1ccc(N2CCOCC2)c(F)c1	none (no result: KCNQ2 pot)
CC(CC(=O)Nc1ccc2c(c1)OCCO2)c1ccccc1 (configuration not stated)	none
O=C(NCCCCc1ccccc1)Nc1cccc(F)c1	KCNQ2 pot 13.1 | Kir21 conf inh inactive | HEK293 Tl flux inactive | CHO-K1 Tl ctr inactive | KCNQ1 pot spec inactive | KCNQ2 pot confirm 27.2 | Kir2-1 sel inactive | KCNQ2 W236L MoA inactive
Cc1cccc(CC(=O)NC2CCCCCC2)c1	KCNQ2 pot 6.71 | Kir21 conf inh inactive | HEK293 Tl flux inactive | CHO-K1 Tl ctr inactive | KCNQ1 pot spec inactive | KCNQ2 pot confirm 11.0 | Kir2-1 sel inactive | KCNQ2 W236L MoA inactive
COc1cc(NS(=O)(=O)c2ccc3c(c2)n(C)c(=O)n3C)cc(OC)c1	none
COCC1CCN(C(=O)c2cc(COc3ccccc3SC)on2)C1 (configuration not stated)	none
COC(=O)c1cccc(Nc2ncnc3ccc(C)cc23)c1	none (no result: KCNQ2 pot)
C=CCNC(=S)Nc1sc2c(c1C(=O)OCC)CCN(C(=O)OCC)C2	none (no result: KCNQ2 pot)
CCOc1cc(CNCC(C)C)cc(Cl)c1OCc1ccccc1	none (no result: KCNQ2 pot) | Kir21 conf inh 20% | HEK293 Tl flux inactive
C=CCn1c(N2CCOCC2)nc2c1c(=O)[nH]c(=O)n2C	none (no result: KCNQ2 pot)
CCCNC(=O)c1ccc(N2CCC3(CC2)CC(c2ccccc2)=NO3)c(NC(=O)c2ccc(Br)cc2)c1	none (no result: KCNQ2 pot)
O=C(NC(=S)Nc1nc(-c2ccccc2)cs1)c1ccco1	KCNQ2 pot 5.4 | Kir21 conf inh inactive | HEK293 Tl flux inactive | CHO-K1 Tl ctr inactive | KCNQ1 pot spec 81 | KCNQ2 pot confirm 1.2 | Kir2-1 sel inactive | KCNQ2 W236L MoA inactive
Cc1cc(/C=C2\C(=N)N3N=C(S(C)(=O)=O)SC3=NC2=O)c(C)n1Cc1ccccc1	none
CO/N=C(/CS(=O)c1ccc(Br)cc1)c1ccc(OC)cc1 (configuration not stated)	none (no result: KCNQ2 pot) | Kir21 conf inh 50% | HEK293 Tl flux inactive
CCCCCCCCC/C(=N\O)c1ccccn1	KCNQ2 pot 24 | Kir21 conf inh inactive | HEK293 Tl flux 66% | CHO-K1 Tl ctr inactive | KCNQ1 pot spec inactive | KCNQ2 pot confirm 20 | Kir2-1 sel inactive | KCNQ2 W236L MoA inactive
Cc1ccc(NC(=O)CNc2cccc(S(=O)(=O)N3CCCC3)c2)cc1F	KCNQ2 pot 5.51 | Kir21 conf inh inactive | HEK293 Tl flux inactive | CHO-K1 Tl ctr inactive | KCNQ1 pot spec inactive | KCNQ2 pot confirm inactive | Kir2-1 sel inactive
Cc1ccc(NC2Sc3ccccc3NC2=O)cc1Cl (configuration not stated)	none
Oc1c(N=Nc2ccccn2)ccc2ccccc12	KCNQ2 pot 5.87 | Kir21 conf inh inactive | HEK293 Tl flux inactive | CHO-K1 Tl ctr 90.7 | KCNQ1 pot spec inactive | KCNQ2 pot confirm 27.9 | Kir2-1 sel inactive | KCNQ2 W236L MoA inactive
CCNc1nc(NC(C)C)nc(NS(=O)(=O)c2ccc(C)cc2)n1	none
O=C(Nc1nnc(-c2ccc(F)cc2)o1)c1ccc(S(=O)(=O)N2CCOCC2)cc1	none
Cc1cc(S(=O)(=O)NCc2ccccc2)ccc1OCC(=O)NCc1ccncc1	none (no result: KCNQ2 pot)
CC(CCc1ccccc1)NC(=O)CC(C)c1ccccc1 (configuration not stated)	none (no result: KCNQ2 pot) | Kir21 conf inh 56% | HEK293 Tl flux inactive
CCOC(=O)/C(C#N)=C/Nc1ccccc1OC(F)(F)F	none (no result: KCNQ2 pot)
O=C(NCC1CCN(Cc2ccc(F)cc2)CC1)C1CCCN(c2ncnc3c2nc2n3CCCCC2)C1 (configuration not stated)	none (no result: KCNQ2 pot)
CC(Oc1ccc(Cl)cc1Cl)C(=O)NCCCCc1ccccc1 (configuration not stated)	none (no result: KCNQ2 pot)
S=c1[nH]c2cc(Cl)ccc2s1	KCNQ2 pot 18.2 | Kir21 conf inh inactive | HEK293 Tl flux 552.5% | CHO-K1 Tl ctr 10.3 | KCNQ1 pot spec inactive | KCNQ2 pot confirm 54.0 | Kir2-1 sel 2.3 | KCNQ2 W236L MoA inactive
Cc1cc(C)n(-c2ccc(C(=O)NCc3ccc(F)cc3)cc2)n1	none | Kir21 conf inh 22% | HEK293 Tl flux inactive
Cc1cccc(NC(=O)C(=O)NCCCc2ccccc2)c1	none (no result: KCNQ2 pot)
